# Values joined by “and” are separate entries in the source; they are usually repeats but may differ in a detail not shown here. Identical values can stand only once. Inconclusive results are not listed. Active and inactive are the calls of the source. The calls were made as follows: active = hit-call score of the fitted dose curve at least 0.9, where 1 is the maximum; inconclusive = response in the unintended direction; inactive = score below 0.9.
# Assay: CCTE_Shafer_MEA_dev_bursting_electrodes_number: CCTE's Neural Network Formation Assay for Number of Bursting Electrodes, Shafer Lab (AID 2284043)
# Experimental: CCTE_Shafer_MEA_dev assay is conducted using Axion Biosystems 48 well microelectrode array (MEA) plates and Maestro recording system. Each well of the MEA plate contains a grid of 16 microelectrodes embedded in the culture surface. Electrically active cells, such as neurons, can be cultured over the electrodes, and electrical activity in these cells can be recorded extracellularly. The spontaneous firing of neurons is captured from each electrode on a microsecond timescale providing both temporally and spatially precise data. […] The CCTE_Shafer_MEA_dev assay uses primary cultures of rat cortical neurons. Recordings are made on days post-plating 5, 7, 9 and 12. As these cultures mature over time, neural networks develop functional activity and form cohesive networks in which electrical activity can be highly coordinated. CCTE_Shafer_MEA_dev_bursting_electrodes_number is 1 of 19 assay components of the CCTE_Shafer_MEA_dev assay. It measures the number of electrodes in a well with a burst rate of at least 1 burst (temporally-clustered group of action potential firing) every 2 minutes during a recording in a microelectrode array (MEA) using Axion Biosystems Maestro 768 channel amplifier with the AxIS adaptive spike detector. To collapse across multiple recordings made on days post-plating 5, 7, 9 and 12, the trapezoidal area-under-the-curve of the component is calculated.Data from the assay component CCTE_Shafer_MEA_dev_bursting_electrodes_number was analyzed into 1 assay endpoint. This assay endpoint, CCTE_Shafer_MEA_dev_bursting_electrodes_number, was analyzed in the negative analysis fitting direction relative to DMSO as the negative control and baseline of activity. Using a type of functional reporter, gain or loss-of-signal activity can be used to understand electrical activity.
# On the day prior to culture, each well was coated thoroughly with 150 uL of 0.05% polyethyleneimine (PEI, Sigma Cat P3143) in 50 mM HEPES (Sigma Cat H7523) at a pH of 8. The plate was incubated at 37C for one hour. PEI was rinsed out with 500 uL of sterile water three times. Plates were stored at 4C until the day of culture. This culture was plated at a seeding density of 1.5 x 10^5 cells/well on a 48-well MEA plate, prepared as described above. Cells were administered via a 25 uL media/laminin ([…]; Sigma Cat L2020-1MG) drop directly onto the microelectrode array, as adding the cells with the laminin results in better attachment than pre-coating with laminin. After 2 hours, an additional 475 uL of cortical media was added and the cells returned to the incubator. Exposure starts at day 0 of plating and is continued over twelve days of network development until the experiment is terminated. Cells are fed with fresh medium on DIV 5 and 9, following the recordings on those days. The entire volume of media in the well is exchanged and any vehicle or compound treatment is renewed. Complete details are found in OP-NHEERL/ISTD/SBB/TJS/2015-03-r0 (available on request, email shafer.tim@epa.gov). Measurement of the electrical activity is non-invasive, and recordings can be made from the same plate over multiple different days of the culture. In cortical neurons, this allows for the measurement of extracellular action potentials over the period during which networks form in the MEA plate.
SMILES,outcome,AC50
O=P1(N(CCCl)CCCl)NCCCO1 (stereo not given),inactive,
c1ccc(OP(Oc2ccccc2)Oc2ccccc2)cc1,inactive,
O=C(O)C(F)(F)C(F)(F)C(=O)O,inactive,
O=S(=O)(c1ccc(O)cc1)c1ccc(O)cc1,inactive,
O=C(O)C(F)(F)OC(F)(F)C(F)(F)OC(F)(F)C(=O)O,inactive,
CC(C)(C)c1ccccc1OP(=O)(Oc1ccccc1)Oc1ccccc1,,16.4 µM (active) and 26.8 µM (active)
OCC(F)(F)OC(F)(F)C(F)(F)OC(F)(F)CO,inactive,
ClC1=C(Cl)C2(Cl)C3C(Cl)C(Cl)CC3C1(Cl)C2(Cl)Cl (stereo not given),,7.54 µM (active)
CCOc1ccc(C(C)(C)COCc2cccc(Oc3ccccc3)c2)cc1,,8.06 µM (active)
O=P(Oc1ccccc1)(Oc1ccccc1)Oc1ccccc1,inactive,
O=C(O)C(F)(OC(F)(F)C(F)(F)C(F)(F)F)C(F)(F)F (stereo not given),inactive,
CO/N=C(/C(=O)OC)c1ccccc1COc1ccccc1C,,0.857 µM (active)
OCC(F)(F)OC(F)(F)C(F)(F)OC(F)(F)C(F)(F)OC(F)(F)CO,inactive,
CCCCC(CC)COC(=O)c1c(Br)c(Br)c(Br)c(Br)c1C(=O)OCC(CC)CCCC (stereo not given),inactive,
OCC(F)(F)OC(F)(F)C(F)(F)OC(F)(F)C(F)(F)OC(F)(F)F,inactive,
c1cc2c3c(cccc3c1)CC2,inactive,
CCCCC(CC)COP(=O)(Oc1ccccc1)Oc1ccccc1 (stereo not given),inactive,
CC(O)C(F)(F)C(F)(F)F (stereo not given),inactive,
CCOP(=S)(OCC)SCSCC,,76.1 µM (active) and 23.1 µM (active)
C=CC(=O)OCC(F)(F)C(F)F,,4.87 µM (active)

# From PubChem BioAssay (EPA / NIEHS)
